Screening data deposited in PubChem BioAssay by National Center for Advancing Translational Sciences (NCATS).
Sampled rows, rich in hits. Any-hit rate of the full collection: about 2.5%.
Cruzain noTriton – cruzain (T. cruzi) inhibition without detergent; P25779; purified cruzain, Z-FR-AMC fluorescence, no detergent; Potency, µM, actives largely listed as inhibitors; actives 2.3% (n = 200,000); AID 1476; also: nearly all actives have a fitted effect of over 40% in size
Target sequence (P25779 123-467 limits assumed): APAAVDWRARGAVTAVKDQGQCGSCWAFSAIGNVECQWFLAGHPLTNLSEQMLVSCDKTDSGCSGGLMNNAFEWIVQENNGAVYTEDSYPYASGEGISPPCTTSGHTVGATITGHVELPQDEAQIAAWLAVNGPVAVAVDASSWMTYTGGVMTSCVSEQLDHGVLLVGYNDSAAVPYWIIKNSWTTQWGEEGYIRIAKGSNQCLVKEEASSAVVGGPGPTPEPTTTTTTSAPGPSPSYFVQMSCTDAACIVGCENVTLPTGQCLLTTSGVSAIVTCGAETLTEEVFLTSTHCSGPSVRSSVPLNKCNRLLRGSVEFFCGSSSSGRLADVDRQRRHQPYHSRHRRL
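Detergent-free condition (0.00005% Triton X-100) in acetate buffer pH 5.5 with DTT. 1.5 nM enzyme and compound were pre-mixed 15 min, then 2 uM Z-FR-AMC substrate added; reaction progress from fluorescence change between first and third reads (60 s).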
Cruzain inh Det – inhibitors of Trypanosoma cruzi cruzain with detergent; P25779; purified cruzain, Z-FR-AMC fluorescence, 0.01% Triton; Potency, µM, most hits filed as inhibitors; actives 0.43% (n = 200,000); also: nearly all actives have a fitted effect of over 40% in size
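Read-out: AMC fluorescence (360 nm excitation, 450 nm emission), four reads over 2 min, first-to-third difference used. Conditions: cruzain 1.5 nM, Z-FR-AMC 2 uM, pH 5.5 acetate, 5 mM DTT, 0.01% Triton X-100.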
Papain inh – papain (Carica papaya) inhibition counter-screen; purified papain, Z-FR-AMC fluorescence cleavage; actives 41% (n = 410); shares compounds with Cruzain inh Det; Potency, µM, most hits filed as inhibitors; also: nearly all actives have a fitted effect of over 35% in size
Numbers stand for hits; – = inactive; ? = inconclusive; · = no result shown. Calls follow the shape of the dose curve; as a rule, active = well fitted curve in the direction sought with a large enough effect; inconclusive = small, poorly fitted or top-dose-only effect, or another doubt; inactive = no such curve, though single readings can be large; an effect the other way counts as inactive or inconclusive.

SMILES | Cruzain noTriton | Cruzain inh Det | Papain inh
CCOC(=O)CNC(=O)C1CCCCC1 | · | · | –
Cc1ccc(-c2nnc(Nc3ccc(O)cc3)c3ccccc23)cc1S(=O)(=O)NC(C)(C)CO | – | – | ·
Cc1cc2c(cc1S(=O)(=O)Nc1cccc(C#N)c1)OCC(=O)N2 | – | – | ·
Cc1ccc(C)c(NC(=O)CSc2nnc(-c3ccccc3)o2)c1 | – | – | ·
Cn1c(=O)c2c(nc(N3CCOCC3)n2Cc2ccccc2F)n(C)c1=O | – | – | ·
Clc1ccc(-c2nn3c(-c4cc(-c5ccccc5)n[nH]4)nnc3s2)cc1 | · | · | –
COc1ccc2oc(=O)c(-c3nnc(-c4ccc(C)cc4)o3)cc2c1 | – | – | ·
Cc1cc(C)cc(NC(=O)CN(C)S(=O)(=O)c2ccc3c(c2)CCC(=O)N3)c1 | – | – | ·
CCOc1ccc2c(c1)sc(N)[n+]2Cc1cc(C)cc2cccnc12 | – | – | ·
CCOC(=O)C1=C(C)NC(=S)NC1c1ccc(-c2ccc(Cl)cc2)o1 (centres undefined) | ? | – | ·
O=C(COC(=O)CNC(=O)C1CCCCC1)NC1CC1 | · | · | 25µM
COc1cc(C(=O)N(Cc2cccnc2)c2nc3cc(C)c(C)cc3s2)cc(OC)c1OC | – | – | ·
COc1ccc2[nH]c3c(NCCN4CCCCC4)ncnc3c2c1 | 13µM | 16µM | –
Cc1cc(-c2ccc(C)c(S(=O)(=O)N(C)c3ccc(C)c(C)c3)c2)on1 | – | – | ·
COc1ccc(CNC(=O)Cc2c(C)c3c(O)cc(C)cc3oc2=O)cc1 | – | – | ·
O=C(NCc1cccc(F)c1)c1ccc(CS(=O)c2ccccc2Cl)o1 (centres undefined) | – | – | ·
CC(C)NC(=O)C1CCCN(S(=O)(=O)c2ccc3c(ccn3C)c2)C1 (centres undefined) | – | – | ·
CCCCNC(=O)C(CC)n1c(SCc2cccc(F)c2)nc2ccncc21 (centres undefined) | · | · | –
Cc1ccc(-c2nn(-c3ccccc3)cc2/C=N/NC(=O)c2ccc(Br)o2)cc1 | ? | – | ·
CC(C)C(=O)Nc1ccc(N2CCCC2)cc1 | – | – | ·
CCCCNC(=O)Cn1c(SCc2cccc(F)c2)nc2ccncc21 | · | · | –
C=C(C)C(=O)OC1(C(F)(F)F)Oc2cc(C)ccc2NC1=O (centres undefined) | 7.9µM | 6.3µM | 28µM
COC(=O)c1c(-c2cccs2)csc1NC(=O)c1ccc(C(C)C)cc1 | – | – | ·
Cc1ccc(S(=O)(=O)NCC(=O)OCC(=O)Nc2ncc(Cl)cc2Cl)cc1 | 25µM | 20µM | –
CCOc1ccccc1OCC(=O)Nc1ccc(N2CCCCC2)cc1 | – | – | ·
SMILES | Cruzain noTriton | Cruzain inh Det | Papain inh
O=C(NCC1(c2ccccc2)CCCC1)C(=O)Nc1cccc(C(F)(F)F)c1 | – | – | ·
CCCCCc1ccc(-c2ccc(C(=O)Oc3ccc(C(=O)OC)cc3)cc2)nc1 | – | – | ·
CCC(C(=O)NC1CCCCC1)n1c(SCc2cccc(F)c2)nc2ccncc21 (centres undefined) | ? | 13µM | –
COc1ccccc1CNc1cc(-c2ccccc2Cl)ncn1 | – | – | ·
COc1cc(/C=N/NC(=O)c2cccc([N+](=O)[O-])c2)ccc1OCc1ccccc1 | – | – | ·
CCN1CCN(CCCNC(=O)c2cc3c(s2)-c2ccccc2OC3)CC1 | ? | 28µM | 10µM
COc1cc(-c2nn3c(-c4cc(-c5ccccc5)n[nH]4)nnc3s2)cc(OC)c1OC | · | · | –
O=C(O)[C@@H]1CCCN1Cc1cc2ccccc2c2ccccc12 | – | – | ·
O=C(O)c1ccccc1C(=O)N1CCN(c2cccc(Cl)c2)CC1 | – | – | ·
CCC(=O)Nc1nnc(CSCc2ccc(F)cc2)s1 | – | – | ·
O=C(CSc1nc2ccccc2nc1Cc1ccc(Cl)cc1)N1CCN(c2ccccc2F)CC1 | – | – | ·
COc1cccc(N2CC(NC(=O)c3cc4ccccc4o3)CC2=O)c1 (centres undefined) | – | – | ·
CSc1cccc(NC(=O)Cn2ncn3c(cc4ccccc43)c2=O)c1 | – | – | ·
